In all, about 2,400 compounds went through this assay and about 360 (15%) were called active. Inconclusive results (about 5%) are left out.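 The calls were made as follows: active = falling-signal curve with half-maximal concentration at or below ten times the top tested dose; inconclusive = flat fit at 30 to 70% inhibition, or poor fit; inactive = signal rise, flat within 30%, or potency beyond limit.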 The list is a sample of the results. Potency and affinity values are given separately.
Assay: Tet-On RFP internal-standard readout, HSF1 screen, dose response, cell-based, NIH3T3 R4, HSE-GFP and Tet-On RFP, cherry-pick, set 3 (AID 493085);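 also: cells heat shocked 2 h at 42 °C with doxycycline to induce reporters; 0% = neutral control wells and -100% = didemnin B control at 400 nM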
Conditions: NIH3T3 R4 HSE-GFP/Tet-RFP reporter, fluorescence, 48 h; series mostly up to 19.5 µM; activity change, negative = inhibition: at the top concentration

Activity change, negative = inhibition, inactive:
O=C(CN1CCN(C(=O)c2ccccc2)CC1)Nc1ncc(Br)cc1Br -7.04%
O=C(OCc1cc(=O)n2cc(Br)ccc2n1)C1COc2ccccc2O1 (stereo not drawn) -10.6%
COc1ccc(CN(CCCN2CCOCC2)C(=O)Nc2cccc(Cl)c2)cc1OC 35.5%
CCOC(=O)c1sc(NC(=O)Nc2ccccc2F)nc1C -5.42%
CCOC(=O)Cc1cnc(NC(=O)c2ccccc2)s1 -10.8%
CN1CCN(c2ccc(NC(=O)c3ccc4ccccc4c3)cc2)CC1 5.25%
COc1ccc(C(C(=O)NC2CCCCC2)N(C(=O)CCl)c2cccc(Cl)c2)cc1 (stereo not drawn) 54%
COc1ccc(C(C)NC(=S)NC2CCCCC2)cc1OC (stereo not drawn) 17%
Cc1ccc(Cn2c(=N)n(CC(=O)c3ccccc3)c3ccccc32)cc1 -8.55%
CCCCSC1=C(C#N)C(c2ccccc2C)CC(=O)N1 (stereo not drawn) -0.422%
O=C(CCc1ccccc1)Nc1cccc([N+](=O)[O-])c1 -1.97%
Cc1nc(-c2ccc(Cl)cc2)sc1C1(C)CC(c2ccc(Cl)cc2)=NO1 (stereo not drawn) 5.7%
CN(C)c1nc(OCCNC(=O)COc2ccc(Cl)cc2Cl)nc(N(C)C)n1 -11.4%
Cc1cccc(C(=O)NC2CCN(C(=O)Nc3ccc(F)cc3)CC2)c1 -0.23%
C[n+]1c(/C=C/c2ccc3c(c2)OCO3)ccc2ccccc21 -0.328%
CCc1cc(C(=O)NCC(C)(C)N2CCOCC2)sc1C -5%
CCOC(=O)c1ccc(NC(=O)NS(=O)(=O)c2ccc(C)cc2)cc1 3.23%
CCOc1ccc(NC(=O)c2cccnc2C(=O)O)cc1 3.13%
N=C1C(c2nc3ccccc3[nH]2)=C(O)CN1c1ccc(CC(=O)O)cc1 13%
O=C(O)c1ccc(N2C(=O)CC(N3CCN(c4cccc(C(F)(F)F)c4)CC3)C2=O)cc1 (stereo not drawn) 1.6%
O=C(NNc1nc2ccccc2s1)Nc1ccccc1 -0.841%
Cn1ccnc1Sc1cc(NCCCO)c([N+](=O)[O-])c2nonc12 -89.6%
COc1ccccc1Nc1ccc2nonc2c1[N+](=O)[O-] -4.82%
COc1ccc(NC(=S)Nc2ccc(Oc3ccccc3)cc2)cc1 11.4%
Cc1c(O)ccc2c(CC(=O)N[C@@H](Cc3ccc(O)cc3)C(=O)O)cc(=O)oc12 -0.067%
Cc1cc(=O)oc2c(C)c(OC(C)C(=O)NCCCN3CCOCC3)ccc12 (stereo not drawn) 0.097%
Cc1cc(NC(=O)COc2coc(CN3CCN(c4ccccc4F)CC3)cc2=O)no1 -3.4%
CCOC(=O)c1cc(C#N)c(NCc2ccccc2)nc1C -8.53%
Cc1ccc(S(=O)(=O)CCC(=O)Nc2ccc(Br)cc2)cc1 -18.7%
O=C(O)c1cc(S(=O)(=O)Nc2ccc3c(c2)OCCO3)c(Cl)cc1Cl -9.48%
CCc1ccc(-c2nc(CS(=O)CC(=O)NCc3cccnc3)c(C)o2)cc1 (stereo not drawn) -5.61%
COc1ccc(OC)c(NC(=S)NCc2cccnc2)c1 -11%
COc1ccc(OC)c(NC(=O)CSc2nc3ccccc3cc2Cc2ccccc2)c1 2.64%
COc1ccc(N(CC(=O)NCc2ccc(F)cc2)C(=O)Cn2nnc(-c3ccc(C)o3)n2)cc1OC 3.23%
O=C(Cn1cnc2c(nnn2Cc2ccc(Cl)cc2)c1=O)N1CCCc2ccccc21 -4.06%
CCN(c1ccccc1)S(=O)(=O)c1ccc(Cl)c(C(=O)N(CC2CCCO2)C2CCS(=O)(=O)C2)c1 (stereo not drawn) -4.73%
O=C(O)c1csc(-c2ccccc2)n1 2.65%
Cc1cc(C(=O)CN2CCC(C)CC2)c(C)n1-c1ccccc1F 3.3%
Cc1cc(/C=C2\SC(=S)N(Cc3ccco3)C2=O)c(C)n1-c1ccccc1 -3.22%
c1ccc(-c2nn[nH]n2)nc1 0.524%
O=C(CCCNC(=O)/C(=C\c1ccccc1F)NC(=O)c1ccccc1)OCc1ccccc1 12.5%
COc1ccccc1NS(=O)(=O)c1ccc(C)c(C(N)=O)c1 2.29%
COc1ccc(C)cc1S(=O)(=O)Nc1cc2c3c(c1)CCC(=O)N3CCC2 4.91%
CN(C)c1ccc(-c2nc3n(n2)C(c2cccnc2)C2=C(CC(C)(C)CC2=O)N3)cc1 (stereo not drawn) 8.15%
CCCn1c2ccccc2c2nnc(SCc3[nH]c(=O)[nH]c3C(=O)CCCCC(=O)OCC)nc21 -4.05%
CC(=O)NC(c1ccc(C)cc1)c1cc(Cl)c2cccnc2c1O (stereo not drawn) 9.24%
Oc1c(CN2CCOCC2)cc(COCc2ccccc2)c2cccnc12 94.7%
Cc1cccc(NCc2ccc(O)c3ncccc23)c1C -5.05%
Cn1ncc([N+](=O)[O-])c1C(=O)Nc1ccccc1Cl -12.2%
CCN1C(=O)C(CC(=O)Nc2ccc(OC)cc2)N(Cc2ccc3c(c2)OCO3)C1=S (stereo not drawn) -0.998%
Cc1cc(N=Nc2ccc(Cl)cc2)cc(CN2CCCC2)c1O -0.088%
COc1ccc(C(=O)NC(=S)N2CCNC(=O)C2CC(=O)OC(C)C)cc1 (stereo not drawn) -8.04%
CCOC(=O)c1c(C)[nH]c(C(=O)COC(=O)C2=NNC(=O)CC2)c1C 9.83%
O=C(O)c1cc(S(=O)(=O)N(Cc2ccccc2)c2ccccc2Cl)ccc1Cl -9.49%
O=C(Nc1cccnc1)c1coc(=O)c2ccccc12 0.689%
CC(C)c1ccc(NC2(C#N)C(=O)Nc3ccccc32)cc1 (stereo not drawn) -4.73%
O=C1SCC(c2ccccc2)=NN1Cc1ccccc1 5.45%
CCOc1ccc(-n2c(O)c(/C=N/Nc3nnc(C)c(=O)[nH]3)c3ccccc3c2=O)cc1 3.96%
CCOc1ccc(NCc2nnc(SCC(=O)Nc3cc(C)on3)n2-c2ccc(OC)cc2)cc1 2.07%
CCOC(=O)c1cccc(NC(=O)CCS(=O)(=O)c2ccc(Br)s2)c1 -1.87%
CC(OC(=O)CN1C(=O)c2ccccc2C1=O)C(=O)NC1CCCCC1C (stereo not drawn) 15.5%
COC1CCCN(C(=O)c2ccc(OC3CCN(CCc4ccccc4)CC3)cc2)C1 (stereo not drawn) -0.07%
O=C(CCN1C(=O)/C(=C/c2ccc(F)cc2)SC1=S)NCCCn1ccnc1 -9.6%
Cn1nc(N)c2c(-c3ccccc3)c(C#N)c(N)nc21 7.3%
Cc1c(NC(=O)C2CC(c3ccc(F)cc3)=NO2)c(=O)n(-c2ccccc2)n1C (stereo not drawn) -8.64%
Cc1ccc(N=C2NC(=O)/C(=C\c3cccs3)S2)cc1C 9.6%
O=C(NCc1ccccc1C(F)(F)F)C12CN(Cc3ccccc3)CC1C(c1ccc([N+](=O)[O-])cc1)=NO2 (stereo not drawn) 3.54%
COC(=O)c1cc(S(=O)(=O)NCc2ccc(F)cc2)cn1C -5.9%
COc1ccc(CNC(=O)CCCNC(=O)c2ccc(Cl)cc2)cc1OC -0.28%
Cc1ccc(C(=O)O/N=C(\N)c2ccccn2)c(C)c1 6.48%
CC(C)(C)C(=O)Nc1ccc(-c2cc3cc(Cl)ccc3o2)cc1 -1.75%
CCS(=O)(=O)c1ncc(Cl)c(C(=O)Nc2ccc(C)cc2)n1 11.8%
CC1CCN(S(=O)(=O)c2ccc(C(=O)Nc3nnc(-c4ccccn4)o3)cc2)CC1 -7.08%
CN1CCN(S(=O)(=O)c2ccc(Oc3ccc(F)c(Cl)c3)nc2)CC1 -5.99%
CCc1ccc(OC(C)C(=O)N(Cc2ccco2)C2CCS(=O)(=O)C2)cc1 (stereo not drawn) -7.01%
Cc1ncc([N+](=O)[O-])n1CC(=O)Nc1ccc(F)cc1 8.57%
O=C(Cn1nc(-c2ccc(Cl)cc2)ccc1=O)NCC1CCCO1 (stereo not drawn) -3.51%
O=C(O)c1cccc(Nc2ccnc(Nc3cccc(C(=O)O)c3)n2)c1 -10.5%
Cc1cc(Nc2cccc(Cl)c2)nc(-c2ccccc2O)n1 6.37%
CCOc1cc(CNCC2CCCN2CC)cc(Cl)c1OC (stereo not drawn) 13.6%
COc1ccc(-c2cn(-c3ccccc3)nc2CO)cc1 -5.57%
Cn1ccnc1C1CCCCN1C(=O)c1cc(COc2ccc(F)cc2Cl)on1 (stereo not drawn) -6.6%
Cc1cc(=O)n2[nH]c(=O)c(N=Nc3ccccc3)c2[nH]1 4.62%
CN(C)c1ccc(C(=S)Nc2ccccc2)cc1 0.39%
CN(C)c1ccc(/C=N/NC(=O)C2COc3ccccc3O2)o1 (stereo not drawn) 48.8%
Cc1ccc(Cl)cc1NC(=O)C1COc2ccccc2O1 (stereo not drawn) -0.583%
Cc1ccc(O)c(/C=N/NC(=O)CN2CCCC2)c1 0.931%
NCCCC[C@@H](C(=O)N1CCNCC1)n1cc([C@@H](N)CO)nn1 5.14%
COc1ccc(OC)c(C(=O)c2ccc(C(=O)O)cc2)c1 2.81%
COc1ccc(C(=O)c2c[nH]cc2-c2ccccc2)cc1 -2.31%
Cc1cn2c(nc(=O)c3cccnc32)s1 -0.559%
Cc1ccc(S(=O)(=O)N2CCC(C)CC2)cc1[N+](=O)[O-] -4.18%
COc1ccc(C(=O)N/C(=C\c2cccs2)c2nc3ccccc3[nH]2)cc1OC 3.93%
Cn1c(N2CCOCC2)nc(-c2ccccc2)c1-c1ccccc1 -9.58%
C=CCc1c(C)nc2c(-c3ccccc3)cnn2c1N1CCOCC1 2.27%
C=CCn1c(C)cc(C(=O)COC(=O)CNC(=O)c2ccccc2)c1C -5.09%
O=C(COC(=O)c1cc[n+]([O-])cc1)Nc1cccc(Cl)c1Cl 0.417%
CNC(=O)COC(=O)c1ccccc1C(=O)c1ccc(Cl)c([N+](=O)[O-])c1 5.21%
CC(C)(C)c1ccc(/C=C(\C#N)C(=O)Nc2ccccn2)cc1 -4.51%
COc1cc(C(C(=O)NCc2ccccc2)N(Cc2ccco2)C(=O)c2cnccn2)cc(OC)c1OC (stereo not drawn) -12.3%
COc1ccc2cc3c(N)nn(C(=O)Cc4c[nH]c5ccccc45)c3nc2c1 -34.1%
CSc1cccc(NC(=S)N2CCC(N(C)C3CCCC3)CC2)c1 0.463%
CS(=O)(=O)c1ccc(NC(=O)c2ccc3c(c2)S(=O)(=O)N=C2CCCCCN23)cc1 -1.06%
Cc1cccc(N(Cc2ccccc2)C(=O)CCl)c1 29.4%
CCN(C(=O)COC(=O)/C=C/c1ccccc1)C1CCCCC1 4.41%
COc1ccccc1NC(=O)[C@H](COCc1ccccc1)NC(=O)OC(C)(C)C -5.58%
CCn1c(SCC(=O)N(C)C2CCS(=O)(=O)C2)nnc1-c1cccs1 (stereo not drawn) 10.8%
CN(C(=O)CCNC(=O)Cn1cnc2ccccc2c1=O)c1ccccc1F -8.21%

Source: PubChem BioAssay AID493085 (Broad Institute, 2011)
